# Screening data deposited in PubChem by several laboratories.
# Only some compounds are listed: those with a hit (about 2.4% of all), similar ones and a draw of the others.
# L929 necroptosis: L929 zVAD cell death inhibition | L929 zVAD necroptosis rescue, ATP luminescence, 24 h; with zVAD 60 µM | viability rescue, % at 10 µM | 0.38% of 220,000 active | AID 1377;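 active = activation, scaled between plate controls, above about 75%, limit read from the data; inactive = activation under that limit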;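 also: 0% = zVAD with DMSO and 100% = DMSO alone without zVAD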
# TNF death inh: blocks TNF-alpha induced death of Jurkat FADD-/- cells; Jurkat FADD-/- TNF necroptosis rescue, ATP luminescence, 24 h; 0 = TNF only, 100 = no-TNF cells; activation (protection from cell death), % at 10 µM; 0.068% of 220,000 active; AID 463075;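 active = activation, meaning protection from cell death, of at least 50% relative to plate controls; inactive = activation below 50%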;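 also: necroptosis triggered by 40 ng/mL TNF-alpha added together with compound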
# PERK inh: blocks human PERK kinase. inhibition, % at 5.6 µM. 0.17% of 220,000 active. CHO PERK-DD fusion, SEAP luminescence translation reporter. AID 1416;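 active = inhibition above the mean inhibition of all tested compounds plus 3 SD, set separately per screening campaign, cut at about 2.9% in these data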;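 also: PERK kinase domain activated by AP20187 dimerizer at 100 nM; 0% = DMSO with dimerizer and 100% = rapamycin at 8.4 µM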
# DTT redox prof: compounds producing H2O2 with reducing agent – biochemical, NIH compound library profiling, artefact control for MLSCN library redox annotation, primary screen | DTT-dependent redox cycling H2O2, phenol red/HRP absorbance; 100% = 100 µM peroxide control, 0% = buffer | activation, % at 10 µM | 0.03% of 200,000 active;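 active = activation of at least 50% relative to the plate's high and low controls in the primary single-dose screen; inactive = activation below 50%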;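 also: compound incubated with DTT at 0.8 mM final as the reducing agent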
# WT yeast gro inh: growth inhibition of WT yeast, mitochondrial fusion screen. inhibition, % at 10 µM. 2.1% of 190,000 active. AID 1362. mitochondrial fusion phenotypic screen, WT strain; in the data active = inhibition above about 58%; tested in S. cerevisiae
# PKD1 inh: blocks activity of human protein kinase D1; PKD1 kinase fluorescence polarization assay; inhibition, % (no concentration beside the values); 0.056% of 200,000 active; AID 797; in the data active = inhibition above about 50%
# Target sequence (Q15139 whole entry, looked up): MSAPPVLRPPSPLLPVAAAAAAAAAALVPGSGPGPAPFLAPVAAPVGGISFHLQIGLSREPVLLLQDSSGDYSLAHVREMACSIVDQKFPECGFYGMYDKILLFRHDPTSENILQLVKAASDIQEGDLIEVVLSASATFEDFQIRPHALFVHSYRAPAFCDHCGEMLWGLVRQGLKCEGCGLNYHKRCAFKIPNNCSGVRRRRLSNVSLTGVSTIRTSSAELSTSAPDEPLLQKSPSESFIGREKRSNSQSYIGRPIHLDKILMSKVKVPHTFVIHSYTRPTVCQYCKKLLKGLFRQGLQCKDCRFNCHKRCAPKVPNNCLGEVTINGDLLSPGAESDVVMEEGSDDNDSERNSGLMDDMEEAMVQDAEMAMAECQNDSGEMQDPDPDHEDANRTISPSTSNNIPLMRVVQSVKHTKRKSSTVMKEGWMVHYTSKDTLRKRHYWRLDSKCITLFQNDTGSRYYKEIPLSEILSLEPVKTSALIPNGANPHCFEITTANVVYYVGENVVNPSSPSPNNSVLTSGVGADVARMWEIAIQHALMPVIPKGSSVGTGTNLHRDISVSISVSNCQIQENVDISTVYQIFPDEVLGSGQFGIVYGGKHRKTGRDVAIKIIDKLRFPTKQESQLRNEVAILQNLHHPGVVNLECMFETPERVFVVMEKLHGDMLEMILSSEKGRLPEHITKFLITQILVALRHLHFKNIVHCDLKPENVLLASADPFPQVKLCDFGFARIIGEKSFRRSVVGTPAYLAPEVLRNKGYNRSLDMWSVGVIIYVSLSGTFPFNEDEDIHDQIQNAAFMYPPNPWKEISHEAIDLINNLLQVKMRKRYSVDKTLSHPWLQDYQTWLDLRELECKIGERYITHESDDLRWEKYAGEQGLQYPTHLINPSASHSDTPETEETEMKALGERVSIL
# * = called active by the depositor; . = not tested or not shown.
SMILES,L929 necroptosis,TNF death inh,PERK inh,DTT redox prof,WT yeast gro inh,PKD1 inh
CN(C)CCCN1c2ccccc2Sc2ccc(Cl)cc21,6,-5,0,0,45,-1
Cc1c(Cl)cccc1NC(=O)c1nc(C)n(-c2cc(OC(C)C)c(Cl)cc2Cl)n1,0,-4,-1,-3,75*,8
COCCCNc1c2c3c(cccc3[nH]c1=O)C(=O)c1ccccc1-2,5,-8,0,0,-1,110*
Cc1c(Cl)cccc1NC(=S)NCCC(c1ccccc1)c1ccccc1,.,-17,0,4,78*,-5
OCCN1CCN(CCCN2c3ccccc3Sc3ccc(Cl)cc32)CC1,5,5,-2,0,96*,-6
O=[N+]([O-])c1ccc(Nc2ccc(F)cc2)nc1,4,73*,0,0,18,8
COc1ccc(C2=NN(C(C#N)c3ccc(OC)cc3)C(c3ccccc3)C2)cc1 (stereo not drawn),1,1,0,1,0,-19
CCCCCCCCCc1nc2sc3c(c2c(=O)n1NC(=O)c1ccc([N+](=O)[O-])cc1)CC(C)(C)OC3,1,1,1,0,64*,-5
O=S(=O)(Nc1ccc(O)c(Sc2nc3ccccc3s2)c1)c1cccc2ccccc12,1,3,0,0,69*,0
O=C(Nc1cccc(F)c1)c1ccc(-c2ccccc2Cl)o1,13,1,0,0,77*,8
c1ccc(OCCSc2nnc3sc4ccccc4n23)cc1,0,-4,-1,2,-7,8
O=C(Nc1cc(Cl)cc(Cl)c1)C(c1ccccc1)N1CCCCC1 (stereo not drawn),0,1,-1,1,66*,-5
CC(=O)NCC(=O)N1CCCC(C(=O)c2ccc(-c3ccccc3)c(F)c2)C1 (stereo not drawn),-1,-2,1,-2,4,1
Cc1nc(N2CCCCC2C)c2c(C)c(C(=O)Nc3ccccc3C(F)(F)F)sc2n1 (stereo not drawn),-1,0,1,-1,75*,-1
Cc1ccccc1SC1CCN(Cc2nc(C3CC3)no2)CC1,0,1,0,0,5,-4
c1csc(CNc2nc(-c3cccs3)nc3ccccc23)c1,3,-1,1,0,79*,-13
Fc1ccc(-n2nnnc2-c2cnc(-c3cccs3)nc2C(F)(F)F)cc1,1,-16,1,-4,56,1
COc1ccc(OCc2cc(C(=O)O)c(C)o2)cc1,0,1,1,.,.,.
CCCCCCOc1ccc(-c2ccc(C#N)cn2)cc1,0,-2,3.1*,2,30,-8
Cc1ccc(C(=O)O)cc1NC(=O)CSc1ncnc2sc3c(c12)CCC3,0,1,1,.,.,.
COCCNC(=O)CNC(=O)c1nn(-c2ccc(OC)c(Cl)c2)c(=O)c2ccccc12,0,-4,0,2,1,-6
COc1cccc(/C=N/NC(=O)CNC(=O)c2ccc(S(=O)(=O)N3CCCC3)cc2)c1OC,2,2,1,0,-13,-3
Cc1c(Cl)cccc1NC(=S)N1CCC(N(C)CC2CCCO2)CC1 (stereo not drawn),0,1,1,-1,-8,-3
CC1CCN(S(=O)(=O)c2ccc(NC(=O)CCN3C(=O)c4ccccc4C3=O)cc2)CC1,0,1,0,0,6,-3
CCC(C)(C)NC(=O)C(c1ccc(C)cc1)N(Cc1cccs1)C(=O)c1ccc2c(c1)OCCO2 (stereo not drawn),0,-3,0,2,74*,1
SMILES,L929 necroptosis,TNF death inh,PERK inh,DTT redox prof,WT yeast gro inh,PKD1 inh
S=C(NCc1ccco1)N1CCN(C(c2ccccc2)c2ccccc2)CC1,0,1,0,1,64*,1
O=C(COC(=O)CC(c1ccccc1)c1ccccc1)Nc1ccc(F)c(F)c1,-1,1,1,-1,59*,6
CCCCCC(=O)O[C@]1(C(C)=O)CC[C@H]2[C@@H]3CCC4=CC(=O)CC[C@]4(C)[C@H]3CC[C@@]21C,0,0,-1,0,74*,4
Cc1ccc(-c2noc(C3CCCN(C(=O)c4ccc(F)cc4F)C3)n2)cc1 (stereo not drawn),0,0,-1,-6,7,-5
COc1ccc(S(=O)(=O)N2CCOCC2)cc1NC(=O)CSc1nnc2ccccn12,4,1,1,1,-20,-2
CCN1CC(CN(C)Cc2cn(-c3ccc(C)cc3)nc2-c2cccc(C)c2)CC1=O (stereo not drawn),1,3,0,0,16,3
CN(CCNC(=O)c1cc2c(=O)n(C)c3ccccc3c2n1C)Cc1ccccc1,64,-1,-1,0,16,6
Cc1ccc(OCCn2c(=S)[nH]c3c(N)ncnc32)cc1,3,-1,1,0,-5,5
Cc1ccc(NC(=S)Nc2ccc(OC(F)F)c(Cl)c2)cc1Cl,1,-1,1,0,73*,7
CN1CCN(c2nc(-c3cccnc3)nc3scc(-c4ccccc4)c23)CC1,1,3,0,0,15,-5
Cc1nn2c(N3CCN(c4ccccn4)CC3)cc(C(C)C)nc2c1-c1ccccc1,2,0,-1,-1,97*,-13
CCCCOC(=O)c1ccc(NC(=O)c2ccccc2OC)cc1,4,0,-1,0,64*,6
CN(CCc1ccccn1)C(=O)CCC1CCCN(C(=O)NC2CCCCC2)C1 (stereo not drawn),0,2,0,0,16,-9
COc1ccccc1N1CCN(C(=O)c2oc3cc(C)cc(C)c3c2C)CC1,0,-1,0,0,76*,-5
Cc1cccc(-n2c(CCc3ccccc3)nnc2SCC(=O)c2ccccc2)c1,.,3,-1,-1,68*,-5
O=C1CC(SCc2nc3ccccc3[nH]2)C(=O)N1c1cccc(F)c1 (stereo not drawn),0,1,-1,0,76*,2
Oc1ccccc1/C=N/Nc1cc(N2CCCC2)nc(N2CCCC2)n1,2,-4,-1,0,74*,-6
CCOC(=O)Cc1c(C)nc2c(-c3ccccc3)c(C)[nH]n2c1=O,0,-1,3.0*,0,4,-12
O=C(CSc1ncn[nH]1)NCc1ccccc1,0,0,0,2,89*,2
Cc1ccc(NC2=C(NC(=O)c3ccccc3)C(=O)c3ccccc3C2=O)cc1Cl,1,-3,-1,2,68*,2
O=C(COC(=O)c1ccc([N+](=O)[O-])s1)NC(c1ccccc1)c1ccccc1,1,2,0,0,-11,-13
O=S1(=O)CCN(OCc2ccc(Cl)cc2)CC1,-2,1,-1,-1,2,-7
COc1ccc(CN2CCN(CCc3ccccc3)C(CCO)C2)cc1Cn1cncn1 (stereo not drawn),0,1,0,1,3,3
O=C1S/C(=C\c2ccc(O)c([N+](=O)[O-])c2)C(=O)N1Cc1cccc([N+](=O)[O-])c1,1,-1,2,1,86*,1
